# Source: PubChem
# Sampled rows, rich in hits. Any-hit rate of the full collection: about 6.7%.
# T cruzi growth-1: T. cruzi intracellular proliferation inhibitors, primary screen, cell-based, beta-gal Tulahuen parasites, NIH3T3 host, luminescence | inhibition, % at 8.34 µM | actives 5.9% (n = 77,000) | T. cruzi beta-gal in NIH3T3, GalScreen luminescence, 90 h | AID 624255, 2012;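 active means mean inhibition above about 93%, with at least 55% of replicates each passing it, limit read from the data, passing the limit was not always enough; inconclusive means only one of those two conditions holds; inactive means neither condition holds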
# Pf Dd2 inh: P. falciparum Dd2 growth inhibitors, primary screen, SYBR Green fluorescence, single dose replicates. activity change, % at 10 µM. 72 h; active compounds read low. actives 2.3% (n = 94,000); in the data active means activity change below about -80%; inconclusive means no clear call, values can overlap the other calls
# C diff HTS: C. difficile growth inhibitors, primary screen, HTS; Clostridium difficile clinical isolate growth, OD600, 24 h; active compounds read low; growth activity, negative = inhibition, % at 16 µg/mL (by protocol); actives 0.25% (n = 86,000); AID 1259249, 2017;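 active means mean growth activity at or below -80% and every replicate also at or below -80%; inconclusive means mean at or below -80% but some replicate above -80%; inactive means mean growth activity above -80%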;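 further: 0% = DMSO wells and -100% = levofloxacin 16 µg/mL wells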
# T cruzi growth-2: T. cruzi intracellular proliferation inhibitors, confirmation, cell-based, NIH3T3 host, beta-gal parasite, luminescence, cherry-pick. shares compounds with T cruzi growth-1. T. cruzi beta-gal in NIH3T3, GalScreen luminescence, 90 h. inhibition, % at 8.35 µM. actives 72% (n = 5,600). AID 651739, 2012;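 active means mean replicate inhibition above about 95% and at least 55% of replicates individually reaching it, limit read from the data; inconclusive means only one of the two criteria is met; inactive means neither criterion is met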
# T cruzi growth-3: inhibitors of intracellular T. cruzi replication, confirmation, NIH3T3 host cells, beta-gal parasites, cherry-pick, set 2; inhibition, % at 2.09 µM; T. cruzi beta-gal in NIH3T3, GalScreen luminescence, 90 h; shares compounds with T cruzi growth-1; actives 21% (n = 5,600); AID 651740, 2012;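 active means mean inhibition above about 95%, with at least 55% of replicates also reaching it, limit read from the data; inconclusive means meets just one of the two conditions; inactive means meets neither condition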;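 further: plate controls were neutral control median for no effect and positive control median for full effect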
# 3T3 cytotox: cytotoxicity in mouse NIH/3T3 fibroblasts, confirmation, cytotoxicity control for T. cruzi proliferation inhibitor project, cell-based, cherry-pick, single point | shares compounds with T cruzi growth-1 | NIH/3T3 viability, CellTiter-Glo ATP luminescence, 90 h | cytotoxicity (signal decrease), % at 8.35 µM | actives 14% (n = 5,600);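 active means mean signal decrease across replicates above about 35% based on untreated-well scatter, with enough replicates individually passing, limit read from the data; inconclusive means no rule stated though some were filed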;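 further: 0% = median of neutral control wells and 100% = median of positive control wells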
# NIH3T3 tox 2: NIH/3T3 fibroblast cytotoxicity, confirmation, cytotoxicity control, cell-based, cherry-pick, single point, set 2 | shares compounds with T cruzi growth-1 | NIH/3T3 viability, CellTiter-Glo ATP luminescence, 90 h | inhibition, % at 24.9 µM | actives 56% (n = 5,600) | AID 651744, 2012;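 active means mean loss of cell viability signal at or above a set limit, and enough replicates individually reaching it; inconclusive means meets only the mean limit or only the replicate share; inactive means meets neither condition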;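 further: 0% = median of neutral control wells and 100% = median of positive control wells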
# The depositor's hits bear a star; ? = inconclusive; . = no result shown.
SMILES,T cruzi growth-1,Pf Dd2 inh,C diff HTS,T cruzi growth-2,T cruzi growth-3,3T3 cytotox,NIH3T3 tox 2
C[C@H](CO)N1C[C@H](C)[C@@H](CN(C)Cc2cccnc2)Oc2ncc(C3=CCCC3)cc2C1=O,.,-15.1,4.2,.,.,.,.
COc1ccc(NC(=O)N(C)C[C@H]2OCCCC[C@@H](C)Oc3ccc(NC(=O)Nc4cccc5ccccc45)cc3C(=O)N([C@@H](C)CO)C[C@H]2C)cc1,66.5,-75.6,-1.4,.,.,.,.
C[C@H](CO)N1C[C@H](C)[C@@H](CN(C)C(=O)Nc2ccccc2)Oc2cc(C#C[C@@H](C)O)ccc2S1(=O)=O,63.2,-11.1,3.7,.,.,.,.
O=C(C[C@@H]1C[C@@H]2c3cc(NC(=O)Nc4ccc(C(F)(F)F)cc4)ccc3O[C@@H]2[C@H](CO)O1)NCc1ccc(Cl)cc1,166.4*,-45.3,.,109.1*,2.0,-11.7,-16.7
COc1cccc(-c2ccc([C@@H]3[C@H]4CN(C(=O)NC(C)C)CC(=O)N4[C@H]3CO)cc2)c1,.,1.1,-1.7,.,.,.,.
COc1cccc(S(=O)(=O)N(C)C[C@H]2Oc3ncc(C#CCC(C)C)cc3C(=O)N([C@@H](C)CO)C[C@@H]2C)c1,?,-52.7,-10.9,111.3*,55.5,4.3,72.8*
CO[C@@H]1CN(C)C(=O)c2ccc(NC(C)=O)cc2OC[C@@H](C)N(Cc2cncnc2)C[C@@H]1C,-407.7,26.4,.,.,.,.,.
COc1ccc(NC(=O)Nc2ccc3c(c2)C(=O)N([C@H](C)CO)C[C@@H](C)[C@H](CN(C)S(=O)(=O)c2cccs2)OCCCC[C@@H](C)O3)cc1,108.3*,-77.7,0.3,108.4*,22.2,1.0,-1.8
COc1ccc(CN(C)C[C@H]2Oc3ccc(NC(=O)C4CCCCC4)cc3CC(=O)N([C@@H](C)CO)C[C@@H]2C)cc1,88.6,-31.2,-4.3,.,.,.,.
C[C@@H]1CN([C@H](C)CO)S(=O)(=O)c2ccc(C#CC3CCCC3)cc2O[C@H]1CN(C)C(=O)Cc1ccncc1,119.8*,-69.3,-3.1,101.1*,61.5,-3.6,99.0*
COc1cccc(NC(=O)N(C)C[C@H]2Oc3cc(C#Cc4ccncc4)ccc3S(=O)(=O)N([C@H](C)CO)C[C@@H]2C)c1,18.8,-54.3,5.9,.,.,.,.
C[C@@H]1CN([C@H](C)CO)S(=O)(=O)c2ccc(C#CC(C)(C)O)cc2O[C@H]1CN(C)Cc1ccc(-c2ccccc2)cc1,120.6*,-84.0*,14.6,89.5,109.7*,118.2*,107.0*
CCCC#Cc1ccc2c(c1)O[C@H](CN(C)Cc1ccncc1)[C@H](C)CN([C@@H](C)CO)S2(=O)=O,118.1*,-36.8,7.0,89.9,65.4,?,41.0*
N#C[C@H]1N[C@H](CO)[C@H]1c1ccc(-c2ccccc2F)cc1,75.3,15.6,-10.0,.,.,.,.
Cn1cnc(S(=O)(=O)N2CCCCN3[C@@H](CO)[C@H](c4ccc(C#CC5CCCC5)cc4)[C@@H]3C2)c1,105.6*,-38.5,-10.5,72.0,-18.4,29.1,100.5*
CCNC(=O)C[C@@H]1CC[C@H]2[C@@H](COC[C@@H](O)CN2C(=O)Nc2ccc(Cl)c(Cl)c2)O1,10.6,4.5,.,.,.,.,.
C[C@H](CO)N1C[C@H](C)[C@H](CN(C)S(=O)(=O)c2ccc(F)cc2)Oc2cc(-c3cccc(F)c3)ccc2S1(=O)=O,123.8*,-59.5,9.3,98.1*,94.6,19.6,54.0*
C[C@@H]1CN([C@H](C)CO)C(=O)c2cc(NS(=O)(=O)c3cccs3)ccc2O[C@@H](C)CCCCO[C@H]1CN(C)S(=O)(=O)c1cccs1,28.2,-52.3,-1.3,.,.,.,.
C[C@@H]1CCCCO[C@H](CN(C)C(=O)Nc2ccc(F)cc2)[C@@H](C)CN([C@@H](C)CO)C(=O)c2cc(NS(=O)(=O)c3ccc(Cl)cc3)ccc2O1,.,-86.7*,.,.,.,.,.
O=C(C1CC1)N1C[C@@H]2[C@H](c3ccccc31)[C@@H](CO)N2Cc1ccccc1Cl,17.0,-6.2,2.3,.,.,.,.
C[C@H](CO)N1C[C@H](C)[C@@H](CN(C)Cc2ccc(-c3ccccc3)cc2)Oc2cc(C#C[C@@H](C)O)ccc2S1(=O)=O,97.0*,-61.1,-0.4,87.2,107.1*,108.7*,103.5*
O=S(=O)(N[C@@H]1CC[C@@H](CCn2cc(-c3cccnc3)nn2)O[C@H]1CO)c1ccccc1,25.2,16.5,-4.1,.,.,.,.
C[C@@H]1CN([C@@H](C)CO)C(=O)c2cc(C#CC3CCCCC3)cnc2O[C@@H]1CN(C)S(C)(=O)=O,85.3,-11.8,-1.9,.,.,.,.
COc1cccc(-c2ccc3n(c2=O)C[C@H]2[C@H](CO)[C@@H](C(=O)N(C)C)[C@@H]3N2Cc2cncnc2)c1,54.5,8.9,2.5,.,.,.,.
CN(C)CC#Cc1ccc([C@H]2[C@H](CO)N3CCCCN(C(=O)CN(C)C)C[C@@H]23)cc1,?,-89.3*,29.3,75.6,16.2,15.0,25.1
SMILES,T cruzi growth-1,Pf Dd2 inh,C diff HTS,T cruzi growth-2,T cruzi growth-3,3T3 cytotox,NIH3T3 tox 2
C[C@H]1CN([C@@H](C)CO)C(=O)c2cc(/C=C/c3ccccc3)cnc2O[C@H]1CN(C)C(=O)NC1CCCCC1,.,-24.5,5.7,.,.,.,.
C[C@H](O)C#Cc1cnc2c(c1)C(=O)N([C@H](C)CO)C[C@@H](C)[C@H](CN(C)C(=O)c1ccncc1)O2,-1.6,36.9,-1.9,.,.,.,.
CCCC#Cc1ccc2c(c1)O[C@H](CN(C)S(=O)(=O)c1cccc(F)c1)[C@H](C)CN([C@H](C)CO)S2(=O)=O,121.6*,-49.0,9.1,103.1*,108.3*,15.9,75.5*
C[C@H]1CCCCO[C@@H](CN(C)C(=O)Nc2ccc(F)cc2)[C@@H](C)CN([C@@H](C)CO)C(=O)c2cc(NC(=O)Nc3ccccc3)ccc2O1,76.7,-4.1,-3.4,.,.,.,.
COc1cccc(CNC(=O)[C@@H]2[C@@H](CO)[C@@H]3Cn4c(cccc4=O)[C@H]2N3C(=O)C2CCCC2)c1,.,50.9,-3.1,.,.,.,.
COc1ccc2c3c(n(C)c2c1)[C@@H](CO)N(Cc1ccccc1F)CC31CCN(C(=O)C2CC2)CC1,.,-59.7,3.9,.,.,.,.
C[C@@H]1CN([C@H](C)CO)C(=O)Cc2cc(NS(=O)(=O)c3cn(C)cn3)ccc2O[C@@H]1CN(C)C(=O)Nc1ccc2c(c1)OCO2,9.6,4.1,4.3,.,.,.,.
C[C@H](CO)N1C[C@H](C)[C@H](CN(C)C(=O)Cc2ccncc2)Oc2ncc(C#Cc3ccccc3F)cc2C1=O,63.1,-43.1,1.8,.,.,.,.
CCCc1cn(CC[C@@H]2CC[C@H](NS(=O)(=O)c3ccc(-c4ccccc4)cc3)[C@@H](CO)O2)nn1,-2.4,-75.9,-14.4,.,.,.,.
C[C@@H]1CN([C@@H](C)CO)S(=O)(=O)c2ccc(Br)cc2O[C@H]1CN(C)Cc1ccccc1F,.,-16.1,4.8,.,.,.,.
C[C@@H]1CCCCO[C@H](CN(C)C(=O)Nc2ccc(F)cc2)[C@@H](C)CN([C@@H](C)CO)C(=O)c2cc(NC(=O)Nc3ccc(C(F)(F)F)cc3)ccc2O1,89.0,?,6.0,.,.,.,.
